We go through five molecules from PubChem BioAssay.

Active and inactive are the calls of the source.

The nature of assay [1]: small molecules captured by biotinylated probe aFSTL3 – biochemical, small-molecule microarray, fluorescence 635/667, stem cell growth factor project, primary screen (AID 1064).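 Further: measures binding of the biotinylated anti-FSTL3 antibody to printed compounds.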 As to conditions: higher = more signal.
Assay [2] is described as follows: binders from COS7 lysate, DM2A8 probe, primary screen, torsin A project, cell lysate, small-molecule microarray, fluorescence 635/667 (AID 1065). As to conditions: higher = more signal, COS7 lysate expressing mutant human TOR1A.
A short description of assay [3]: small molecules captured by biotinylated probe aFGF2 – biochemical, small-molecule microarray, fluorescence 635/667, stem cell growth factor project, primary screen (AID 1067).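 Further: measures binding of biotinylated aFGF2 protein to printed compounds on slides; z-score merges feature fluorescence and signal-to-noise across triplicate slides.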 As to conditions: higher = more signal.
Assay [4] in a line: small molecules captured by biotinylated probe aFGF10 – biochemical, small-molecule microarray, fluorescence 635/667, stem cell growth factor project, primary screen (AID 1071).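 Further: score merges 667 nm spot intensity and signal to noise from triplicate slides.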 As to conditions: higher = more signal.
For assay [5], the target named is Neurogenic locus notch homolog protein 2 (Homo sapiens) (UniProt Q04721). The assay can be described thus: small molecules binding Notch2 protein – biochemical, small-molecule microarray, 635 nm fluorescence, stem cell growth factors, primary screen (AID 1073). As to conditions: higher = more signal.
Chain of Neurogenic locus notch homolog protein 2 (Homo sapiens) (Q04721 whole entry, looked up, canonical isoform): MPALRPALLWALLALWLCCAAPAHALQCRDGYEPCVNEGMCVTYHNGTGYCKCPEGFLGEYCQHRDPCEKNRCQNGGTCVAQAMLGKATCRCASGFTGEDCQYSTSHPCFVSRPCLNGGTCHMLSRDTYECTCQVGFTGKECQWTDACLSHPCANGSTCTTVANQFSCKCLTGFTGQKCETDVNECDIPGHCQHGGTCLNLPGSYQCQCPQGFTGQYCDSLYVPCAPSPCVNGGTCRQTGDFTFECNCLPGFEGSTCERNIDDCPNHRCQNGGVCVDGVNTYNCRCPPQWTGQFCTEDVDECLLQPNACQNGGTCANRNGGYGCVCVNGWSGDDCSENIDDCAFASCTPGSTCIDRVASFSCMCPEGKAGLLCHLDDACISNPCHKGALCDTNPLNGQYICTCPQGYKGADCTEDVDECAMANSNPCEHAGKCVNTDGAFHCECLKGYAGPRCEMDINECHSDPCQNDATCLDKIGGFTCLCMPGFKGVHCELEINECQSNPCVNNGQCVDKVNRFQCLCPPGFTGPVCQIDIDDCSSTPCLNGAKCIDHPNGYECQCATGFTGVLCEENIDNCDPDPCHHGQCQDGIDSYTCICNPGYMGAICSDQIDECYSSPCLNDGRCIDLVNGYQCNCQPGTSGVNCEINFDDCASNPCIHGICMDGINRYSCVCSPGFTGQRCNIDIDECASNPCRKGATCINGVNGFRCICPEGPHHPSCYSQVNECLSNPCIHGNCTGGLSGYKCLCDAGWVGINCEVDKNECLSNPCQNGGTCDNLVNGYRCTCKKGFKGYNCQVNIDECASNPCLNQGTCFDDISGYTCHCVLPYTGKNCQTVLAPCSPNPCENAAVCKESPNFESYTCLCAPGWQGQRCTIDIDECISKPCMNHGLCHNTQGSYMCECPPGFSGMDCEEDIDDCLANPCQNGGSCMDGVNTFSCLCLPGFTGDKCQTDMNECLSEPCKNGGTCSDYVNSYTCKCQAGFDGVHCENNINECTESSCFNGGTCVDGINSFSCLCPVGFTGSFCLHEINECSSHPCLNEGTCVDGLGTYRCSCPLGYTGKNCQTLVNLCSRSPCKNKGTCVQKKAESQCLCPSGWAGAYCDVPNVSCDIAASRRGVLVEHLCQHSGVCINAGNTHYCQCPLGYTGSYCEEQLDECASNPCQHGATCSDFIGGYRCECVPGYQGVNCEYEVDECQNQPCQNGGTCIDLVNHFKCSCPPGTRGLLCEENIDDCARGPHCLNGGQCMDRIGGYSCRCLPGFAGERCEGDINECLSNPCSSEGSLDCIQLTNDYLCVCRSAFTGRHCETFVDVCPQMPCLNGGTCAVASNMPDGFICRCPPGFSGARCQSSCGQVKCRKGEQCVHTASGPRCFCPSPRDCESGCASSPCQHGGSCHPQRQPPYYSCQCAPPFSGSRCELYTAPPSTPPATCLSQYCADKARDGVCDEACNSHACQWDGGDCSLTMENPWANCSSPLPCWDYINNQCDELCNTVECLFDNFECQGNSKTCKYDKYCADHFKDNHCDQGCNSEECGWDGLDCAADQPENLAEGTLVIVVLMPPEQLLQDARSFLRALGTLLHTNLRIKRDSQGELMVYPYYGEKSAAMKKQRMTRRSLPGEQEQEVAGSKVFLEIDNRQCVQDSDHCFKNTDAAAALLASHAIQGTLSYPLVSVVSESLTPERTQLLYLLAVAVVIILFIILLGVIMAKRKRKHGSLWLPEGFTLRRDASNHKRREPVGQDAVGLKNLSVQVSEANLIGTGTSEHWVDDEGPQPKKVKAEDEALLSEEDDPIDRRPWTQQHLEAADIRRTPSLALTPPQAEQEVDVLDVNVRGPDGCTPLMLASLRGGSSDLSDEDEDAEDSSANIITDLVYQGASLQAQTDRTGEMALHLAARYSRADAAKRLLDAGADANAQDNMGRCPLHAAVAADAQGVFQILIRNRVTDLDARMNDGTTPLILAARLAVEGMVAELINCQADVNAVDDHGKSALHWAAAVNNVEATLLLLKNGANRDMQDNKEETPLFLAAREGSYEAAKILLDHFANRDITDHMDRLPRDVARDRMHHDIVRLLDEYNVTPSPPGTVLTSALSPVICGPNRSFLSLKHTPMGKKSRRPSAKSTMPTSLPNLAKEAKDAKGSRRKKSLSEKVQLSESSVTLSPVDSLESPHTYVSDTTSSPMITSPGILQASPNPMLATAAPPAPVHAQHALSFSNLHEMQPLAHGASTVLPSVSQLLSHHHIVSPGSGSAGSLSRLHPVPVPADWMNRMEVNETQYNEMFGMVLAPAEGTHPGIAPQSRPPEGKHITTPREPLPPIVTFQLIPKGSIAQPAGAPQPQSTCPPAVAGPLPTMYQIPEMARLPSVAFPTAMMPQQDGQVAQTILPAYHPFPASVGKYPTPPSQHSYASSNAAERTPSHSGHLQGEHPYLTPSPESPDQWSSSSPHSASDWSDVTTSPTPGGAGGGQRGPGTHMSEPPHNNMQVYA
The target of assay [6] is Pro-neuregulin-1, membrane-bound isoform (Homo sapiens) (UniProt Q02297). The assay can be described thus: small molecules binding neuregulin-1 protein – biochemical, small-molecule microarray, fluorescence 635/667, psychiatric disease protein project, primary screen (AID 1075).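 Further: score combines 667 nm spot fluorescence with signal to noise.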 As to conditions: NRG1 binding, 635 nm fluorescence, higher = more signal.
Chain of Pro-neuregulin-1, membrane-bound isoform (Homo sapiens) (Q02297 whole entry, looked up, the tested form may be a part, canonical isoform): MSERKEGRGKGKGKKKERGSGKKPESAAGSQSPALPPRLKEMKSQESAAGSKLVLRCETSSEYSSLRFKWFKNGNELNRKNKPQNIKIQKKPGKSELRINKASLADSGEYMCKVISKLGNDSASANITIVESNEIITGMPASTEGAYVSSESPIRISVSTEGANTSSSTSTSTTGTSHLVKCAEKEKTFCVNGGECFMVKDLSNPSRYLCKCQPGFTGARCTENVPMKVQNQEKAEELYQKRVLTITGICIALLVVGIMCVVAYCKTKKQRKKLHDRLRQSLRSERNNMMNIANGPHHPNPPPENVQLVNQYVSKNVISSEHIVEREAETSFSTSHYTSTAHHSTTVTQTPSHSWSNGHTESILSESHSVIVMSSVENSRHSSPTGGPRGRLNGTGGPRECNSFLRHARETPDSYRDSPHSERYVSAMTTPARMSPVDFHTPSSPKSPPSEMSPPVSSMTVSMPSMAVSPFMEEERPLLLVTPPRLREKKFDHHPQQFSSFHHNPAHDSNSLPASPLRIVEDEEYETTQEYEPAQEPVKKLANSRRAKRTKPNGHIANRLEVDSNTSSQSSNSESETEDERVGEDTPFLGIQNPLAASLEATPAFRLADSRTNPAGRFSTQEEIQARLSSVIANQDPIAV
Assay [7] deals with Neuregulin-1 EGF-like domain. The experiment in a line: small molecules binding NRG1 EGF domain – biochemical, small-molecule microarray, 635 nm fluorescence, primary screen (AID 1081).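 Further: binding of the protein to compounds printed on small-molecule microarray slides.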 As to conditions: higher = more signal.
Assay [8] is described as follows: FRG1 expression reporter modulators in myotubes – cell-based, C2C12 myotubes, firefly/Renilla luciferase, luminescence, FRG1 inhibition for FSHD, primary screen (AID 1084). As to conditions: FRG1 promoter luciferase, higher = more signal, called active from +8 up or from −8 down.
Assay [9] is described as follows: small molecules captured by biotinylated probe aFST – biochemical, small-molecule microarray, fluorescence 635/667, stem cell growth factor project, primary screen (AID 1086).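 Further: score merges 667 nm fluorescence with signal-to-noise of each printed compound spot.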 As to conditions: higher = more signal.
Assay [10] is described as follows: binders of probe aHhip on microarray, primary screen, stem cell growth factor project, biochemical, small-molecule microarray, fluorescence 635/667 (AID 1087).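 Further: score merges spot fluorescence at 667nm with spot signal to noise ratio.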 As to conditions: higher = more signal.
Assay [11] deals with PRMT1 (protein arginine N-methyltransferase 1). The experiment in a line: small molecules binding arginine methyltransferase PRMT1 – biochemical, small-molecule microarray, 635 nm fluorescence, primary screen (AID 1088).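 Further: binding of Prmt1 protein to compounds spotted on small-molecule microarray slides.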 As to conditions: higher = more signal.
Assay [12] in a line: growth effects on S. cerevisiae YJM789 – YJM789 clinical isolate, OD600, 24 h, basal, primary screen (AID 1089).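 Further: growth of clinical yeast isolate S. cerevisiae YJM 789 seeded 1000 cells per well; test concentration not given here.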 As to conditions: higher = more signal, called active from +8 up or from −8 down.
A short description of assay [13]: S. pombe growth modifiers, basal conditions – strain 972, OD600, 24 h, no modulator, primary screen (AID 1090).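 Further: basal condition with compound alone and no growth modifier present; test concentration not given here.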 As to conditions: S. pombe 972 growth, higher = more signal, called active from +8 up or from −8 down.
A short description of assay [14]: budding yeast growth modifiers under rapamycin – strain BY4716, OD600, 96 h, primary screen (AID 1091). Further: test concentration not given here. As to conditions: S. cerevisiae BY4716 + rapamycin, higher = more signal, called active from +8 up or from −8 down.
In assay [15] the target is Torsin-1A-interacting protein 2 (Homo sapiens) (UniProt Q8NFQ8). The experiment in a line: small molecules binding lysate-expressed LULL1 – cell lysate, human LULL1 lysate, 635/667 nm fluorescence, primary screen (AID 1092).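 Further: score merges per-feature 667 nm fluorescence with signal-to-noise.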 As to conditions: small-molecule microarray, hLULL1 lysate binding, 635 nm fluorescence; higher = more signal.
Chain of Torsin-1A-interacting protein 2 (Homo sapiens) (Q8NFQ8 whole entry, looked up): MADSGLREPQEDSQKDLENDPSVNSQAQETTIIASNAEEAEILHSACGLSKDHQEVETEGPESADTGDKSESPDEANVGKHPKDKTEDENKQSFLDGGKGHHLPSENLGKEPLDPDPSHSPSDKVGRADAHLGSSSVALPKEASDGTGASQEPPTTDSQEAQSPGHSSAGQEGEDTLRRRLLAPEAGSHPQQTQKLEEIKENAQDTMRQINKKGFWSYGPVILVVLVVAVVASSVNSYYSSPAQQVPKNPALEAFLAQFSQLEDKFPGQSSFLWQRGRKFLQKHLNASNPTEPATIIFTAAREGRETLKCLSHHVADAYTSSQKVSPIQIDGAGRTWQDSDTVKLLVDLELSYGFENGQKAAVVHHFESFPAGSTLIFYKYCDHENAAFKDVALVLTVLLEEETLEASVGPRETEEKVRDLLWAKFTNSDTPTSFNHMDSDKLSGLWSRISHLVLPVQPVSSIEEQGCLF
Assay [16] is described as follows: optical density change of DRC41 E. coli – strain DRC41, OD650, 24 h, E. coli filamentation project, primary screen (AID 1093).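 Further: MC1000 strain lacking acrAB efflux and sulA so SOS filamentation is blocked; test concentration not given here.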 As to conditions: E. coli DRC41 growth, higher = more signal, called active from +8 up or from −8 down.
Assay [17] is described as follows: probe aLefty2 binding to arrayed compounds – biochemical, biotinylated probe, 635/667 nm fluorescence, primary screen (AID 1094).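 Further: score merges spot fluorescence near 667 nm with spot signal-to-noise ratio.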 As to conditions: small-molecule microarray, higher = more signal.
Assay [18] deals with Noggin (protein binding on small-molecule microarray). The assay can be described thus: small molecules binding Noggin protein – biochemical, 635/667 nm fluorescence, primary screen (AID 1095).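 Further: score merges 667 nm feature fluorescence with signal to noise over triplicate slides.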 As to conditions: 635 nm fluorescence, higher = more signal.
Assay [19] addresses Neurogenic locus notch homolog protein 3 (Homo sapiens) (UniProt Q9UM47). The assay can be described thus: small molecules binding NOTCH3 protein – biochemical, 635/667 nm fluorescence, primary screen (AID 1096). As to conditions: small-molecule microarray, 635 nm fluorescence, higher = more signal.
Assay [20] is described as follows: probe aEGFR binding to arrayed compounds – biochemical, biotinylated probe, 635/667 nm fluorescence, primary screen (AID 1097).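 Further: probe is a biotinylated anti-EGFR antibody binding compounds printed on slides; score combines fluorescence near 667 nm and signal to noise of each spot.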 As to conditions: small-molecule microarray, higher = more signal.

For `[N-]=[N+]=NCc1ccccc1C[C@@]1(C(=O)NCc2ccccc2)N=C(c2ccc(OCCCO)cc2)O[C@@H]1c1ccccc1`, the composite z-score in assay [1] was 1.16; in assay [2], 0.997; in [3] it was 0.0336; in assay [4], 0.422; in assay [5], 0.853; in assay [6], 0.457. In addition, the composite z-score in assay [7] was 0.856; in assay [9] it was 0.551; in assay [10] it was -0.191; in assay [11], 0.475; in assay [15] it was 1.82; in assay [17], 0.247. Moreover, the composite z-score in [18] was -0.41; in assay [19], -0.0209; in [20], 0.0139. Further, the z-score in assay [8] is -3.28 (inactive); in assay [12], 1.06 (inactive); in assay [13] it was 0.393 (inactive); in [14], 32.7 (active); in assay [16] it was 2.1 (inactive).
For `CCCCCN1CC=CC23O[C@@H]4/C=C\CCC(C)OC(=O)C4[C@H]2C(=O)N(CCO)[C@@H]3C1=O` (stereo not given in full), the composite z-score is 0.767 in assay [1]; 2.14 in [2]; -0.216 in [3]; -0.807 in assay [4]; -0.762 in [5]; 0.77 in assay [6]. For the same molecule, the composite z-score was 1.13 in [7]; -0.639 in assay [9]; -0.16 in [10]; -0.754 in assay [11]; 1.45 in [15]; -0.139 in assay [17]. The composite z-score in [18] is -1.36; in assay [19], -0.728; in assay [20] it was -0.317. Moreover, the z-score in assay [8] was 0.569 (inactive); in assay [12] it was -0.139 (inactive); in assay [13], -1.24 (inactive); in [14], -0.0531 (inactive); in assay [16], 2.35 (inactive).
For `CC(C)C[C@@H]1NC(=O)[C@@H]2C[C@H](C(=O)NCCCCCNC(=O)CS)[C@H](c3cccc(OCCO)c3)N2C1=O`, the composite z-score was 0.0138 in [1]; 1.55 in assay [2]; -0.0332 in [3]; 0.355 in [4]; 0.947 in assay [5]; 1.35 in assay [6]. Also, the composite z-score in assay [7] is 1.29; in assay [9], 0.35; in assay [10] it was -0.286; in assay [11], 1.55; in assay [15], 2.23; in assay [17] it was -0.0153. In addition, the figures for the composite z-score in [18], in assay [19] and in assay [20] were 1.44, 1.06 and 0.133, respectively. Also, the z-score is 0.152 (inactive) in assay [8]; -1.66 (inactive) in assay [12]; -0.926 (inactive) in assay [13]; -0.565 (inactive) in assay [14]; 2.24 (inactive) in assay [16].
Consider `NC(=O)NCC#Cc1ccc2c(c1)[C@]1(C(=O)N2)[C@H](c2ccc(OCCO)cc2)N2[C@H](c3ccccc3)[C@H](c3ccccc3)OC(=O)[C@H]2[C@@H]1C(=O)Nc1nc2ccccc2s1`, for which the composite z-score was 1.02 in [1]; -0.528 in assay [2]; -0.0953 in [3]; 0.0777 in [4]; -0.442 in assay [5]; -0.214 in [6]. Besides, the composite z-score in assay [7] is -0.748; in assay [9], 0.668; in [10] it was -0.132; in assay [11], -0.136; in [15], 0.759; in assay [17], 0.289. The composite z-score was -0.17 in assay [18], -0.0446 in assay [19] and -0.0946 in [20]. Further, the z-score is 2.5 (inactive) in assay [8]; 2.55 (inactive) in assay [12]; 0.766 (inactive) in [13]; 4.18 (inactive) in assay [14]; 2.26 (inactive) in [16].
Consider `COC(=O)C1=CC(c2ccc(CO)cc2)=CC(c2cccs2)N(C)C=C1C(=O)OC` (stereo not given), for which the composite z-score in assay [1] is 1.13; in [2], 0.2; in assay [3], -0.0625; in assay [4], -0.0568; in assay [5], -0.109; in assay [6], 1.96. For the same molecule, the composite z-score in [7] is 1.29; in [9] it was 0.308; in [10], -0.226; in assay [11], 0.853; in [15], 2.88; in [17], 0.0094. Also, the composite z-score is -0.853 in assay [18], 0.302 in [19] and -0.135 in assay [20]. For the same molecule, the z-score is 1.36 (inactive) in [8]; -0.543 (inactive) in assay [12]; -5.22 (inactive) in [13]; -0.424 (inactive) in assay [14]; 0.637 (inactive) in [16].
